In the library only some 11% were active in any assay of this set; here they are far more common.
G9a inh: blocks human histone lysine methyltransferase G9a | Potency, µM (doses to about 102 µM), for the others: top-dose activity, negative = inhibition, hits mostly inhibitors | Q96KQ7 | actives 8.8% (n = 350,000) | G9a H3K9 monomethylation, AlphaScreen, 2 h; also: potency is read from the fitted curve at half-maximal effect; % is scaled to controls: 0 for no effect and ±100 for the full control effect; nearly all actives have a fitted effect of over 75% in size
Target sequence (Q96KQ7 913-1193 limits assumed): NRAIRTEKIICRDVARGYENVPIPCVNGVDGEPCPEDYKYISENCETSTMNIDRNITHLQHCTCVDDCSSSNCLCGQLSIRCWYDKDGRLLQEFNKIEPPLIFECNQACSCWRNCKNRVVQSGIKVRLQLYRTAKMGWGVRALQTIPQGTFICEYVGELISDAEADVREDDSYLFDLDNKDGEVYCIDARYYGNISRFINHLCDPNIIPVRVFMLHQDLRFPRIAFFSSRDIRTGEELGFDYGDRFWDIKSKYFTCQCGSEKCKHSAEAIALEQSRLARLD
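Step 1: enzyme (final 20 nM) with compound, 15 min RT. Step 2: substrate peptide 500 nM and SAM 20 uM, 2 h RT. Step 3: anti-H3K9me1 antibody and AlphaScreen beads, 10 min, then plate read.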
PI5P4K alpha inh: inhibitors of human PI5P4K alpha | P48426 | PI5P4Kalpha enzyme, ADP-Glo luminescence, 60 min; hits give low values | max response, % | actives 1.2% (n = 330,000); active = max response of -50% or lower; inconclusive = between -30% and -50%; inactive = -30% or higher; also: value at the top dose of about 77 µM; % is scaled to controls: 0 for no effect and ±100 for the full control effect
Target sequence (P48426 whole entry, looked up): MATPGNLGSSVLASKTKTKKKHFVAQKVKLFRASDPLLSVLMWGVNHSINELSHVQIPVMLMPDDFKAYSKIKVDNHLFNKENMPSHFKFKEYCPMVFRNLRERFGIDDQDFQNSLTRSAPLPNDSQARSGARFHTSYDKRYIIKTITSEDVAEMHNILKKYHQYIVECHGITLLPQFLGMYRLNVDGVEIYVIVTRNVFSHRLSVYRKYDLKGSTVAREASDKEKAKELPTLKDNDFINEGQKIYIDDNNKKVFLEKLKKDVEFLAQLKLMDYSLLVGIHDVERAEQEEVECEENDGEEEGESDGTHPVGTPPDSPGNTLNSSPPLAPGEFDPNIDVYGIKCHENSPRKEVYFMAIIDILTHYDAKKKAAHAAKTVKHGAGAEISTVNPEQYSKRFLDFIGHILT
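Single end-point luminescence (ADP-Glo) quantified ADP from PI5P4Kalpha turnover; ATP 5 microM final, 1 h at RT, 0.1% CHAPS and 0.28 mM EGTA in HEPES pH 7.4.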
HP1b chromo inh: HP1-beta chromodomain-methylated histone interaction inhibition | Potency, µM (titrated, usually from 114 µM), for inactives: at the highest dose activity change, negative = inhibition, actives largely listed as inhibitors | actives 0.56% (n = 390,000) | AlphaScreen HP1-beta / biotin-H3K9me3 peptide binding | P83916; also: potency is read from the fitted curve at half-maximal effect; nearly all actives have a fitted effect of over 70% in size
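Compound inhibition of the preformed complex between 50 nM HP1-beta and 50 nM biotinylated H3K9me3 peptide was read by AlphaScreen. Buffer was PBS pH 7.4 with 0.01% Tween-20. Incubations ran 30 min at room temperature, with 10 ug/mL donor/acceptor beads.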
L3MBTL1 block: inhibitors of human L3MBTL1. Q9Y468. Potency, µM (titrated, usually from 57.1 µM), inactives show at the highest dose activity, negative = inhibition, hits mostly inhibitors. AlphaScreen L3MBTL1–H3K9me1 peptide binding. actives 0.66% (n = 230,000); also: potency is read from the fitted curve at half-maximal effect; % is scaled to controls: 0 for no effect and ±100 for the full control effect; nearly all actives have a fitted effect of over 60% in size
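First, the protein-peptide complex forms for 30 min at room temperature (L3MBTL1 50 nM, biotinylated H3K9me1 peptide 75 nM). Next, compounds are pin-transferred and incubated 30 min. Finally, AlphaScreen beads are added and read after 30 min.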
JMJD2A Tudor: blocks the human JMJD2A Tudor domain; O75164; AlphaScreen JMJD2A-Tudor / H3K4me3 peptide binding; Potency, µM (doses to about 114 µM), for the others: at the top dose activity change, negative = inhibition, usual class: inhibitors; actives 4.4% (n = 390,000); also: potency is read from the fitted curve at half-maximal effect; % is scaled to controls: 0 for no effect and ±100 for the full control effect; nearly all actives have a fitted effect of over 50% in size
BAZ2B block: inhibitors of human BAZ2B bromodomain; AID 504333; Q9UIF8; actives 4.4% (n = 360,000); Potency, µM (top dose mostly 114 µM), without a hit: top-dose activity change, negative = inhibition, actives largely listed as inhibitors; AlphaScreen BAZ2B-H3K14Ac peptide displacement; also: potency is read from the fitted curve at half-maximal effect; % is scaled to controls: 0 for no effect and ±100 for the full control effect; nearly all actives have a fitted effect of over 60% in size
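Multi-concentration screen (max 110 uM) measuring displacement of acetylated histone H3 peptide from BAZ2B by AlphaScreen, using 50 nM protein, 50 nM peptide and 10 ug/mL streptavidin donor plus Ni-chelate acceptor beads.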
Numbers without * were called inactive; ? = inconclusive; nt = not tested or not shown; ! = not active in a repeat; [ ] = dose if it differs, or a comment. Unless noted, calls follow the shape of the dose curve; as a rule, active = well fitted inhibition curve with a large enough effect; inconclusive = small, poorly fitted or top-dose-only effect; inactive = no such curve, though single readings can be large or run the other way.

SMILES | G9a inh | PI5P4K alpha inh | HP1b chromo inh | L3MBTL1 block | JMJD2A Tudor | BAZ2B block
CCn1nc(C)c(CCN(C)C(=O)Nc2ccc(C)c(Cl)c2)c1C | 2%[59 µM] | nt | 8% | nt | -3% | 0%
COc1cc(/C=C(\C#N)c2nc3ccccc3s2)cc([N+](=O)[O-])c1O | 16µM* | -72* | 20µM* | -18% | 11µM* | 13µM*
CCOC(=O)c1c(NC(=O)CSc2ncccn2)sc2c1CCN(Cc1ccccc1)C2 | ? | -10 | -14% | -6% | 22µM* | ?
Cc1ccc(-c2nnn(CC(=O)N(Cc3ccccc3F)C(C(=O)NC3CCCC3)c3ccncc3)n2)o1 (configuration not stated) | 25µM* | -28 | 18% | 4% | -34% | 2%
O=C(NCC(c1ccco1)N1CCc2ccccc21)c1ccccc1 (configuration not stated) | 50µM* | 2 | -18% | -4% | ? | ?
COc1ccc(N2CCN(C(=O)C(Cc3ccccc3)n3cccc3)CC2)cc1 (configuration not stated) | 40µM* | 0 | ? | nt | 56µM* | 28µM*
COc1ccccc1N1CCN(C2CCN(S(=O)(=O)c3ccc4ccccc4c3)CC2)CC1 | 45µM* | 1 | ? | -15% | ? | ?
CCn1ncc(C(=O)Nc2ccc([N+](=O)[O-])cc2OC)c1C | nt | -1 | 38% | nt | -8% | nt
Nn1c(SC/C=C/c2ccccc2)nnc1-c1ccncc1 | 14µM* | -6 | 20% | nt | ? | -7%
Nc1nc(N)c(N=Nc2ccc(S(N)(=O)=O)cc2)c(=O)[nH]1 | 35%[0.501 µM] | -62* | 44% | 5% | -10% | ?
CCCCn1nnnc1C1(C)CCC(=O)N1CCc1ccc(OC)c(OC)c1 (configuration not stated) | nt | 0 | nt | nt | nt | nt
CCOC(=O)c1c(-n2cnnn2)sc2c1CCCC2 | -41% | -4 | 26% | 1% | 6% | 0%
COC(=O)c1c(C)[nH]c(O)c1C=Nc1ccc(C(C)C)cc1 | ? | -8 | ? | -20% | 45µM* | 35µM*
Cc1cccc(NC(=O)c2ccc(N(Cc3ccccc3)S(C)(=O)=O)cc2)c1 | ? | nt | 6% | nt | -19% | -3%
O=C(Nc1cccc(S(=O)(=O)Nc2ccc(Cl)cc2)c1)c1ccc(Cl)nc1 | 79µM* | 0 | 45% | 2% | -25% | -3%
Cc1ccc(S(=O)(=O)NCCc2nnc3ccc(SCC(=O)Nc4c(C)cc(C)cc4C)nn23)cc1 | -10%[59 µM] | nt | 15% | nt | -19% | -14%
CN1CCCC(CN2c3ccccc3Sc3ccccc32)C1 (configuration not stated) | -9%[12.7 µM] | 13 | 11% | nt | -35% | -39%
COc1ccc(OC)c(NC(=O)c2cn(CC(C)C)c(=O)c3cc(OC)c(OC)cc23)c1 | -43%[59 µM] | nt | 10% | nt | -36% | ?
N/C(Cn1cncn1)=N\NC(=O)c1ccc(Cl)cc1Cl | 8.9µM* | 3 | ? | 7% | 13µM* | -21%
CC(=O)Nc1nonc1-c1nnc(SCC(=O)Nc2cc(C)cc(C)c2)n1C | 0%[59 µM] | nt | 38% | nt | 0% | 1%
CC(=O)Nc1ccc(S(=O)(=O)N2CCC(C(=O)NC3CCCC3)CC2)cc1 | 41%[59 µM] | -1 | 31% | nt | -10% | 1%
Cc1ccc(S(=O)(=O)NNC(=O)Nc2cccc(C)c2C)c(C)c1 | 21% | 9 | 33% | nt | -5% | 0%
CCOC(=O)C1CCN(Cc2cn3c(-c4ccc(OC)cc4)nnc3s2)CC1 | 13µM* | nt | 3%[57 µM] | nt | -24% | ?
O=C1C(=O)C(Cl)=C(Cl)C(Cl)=C1Cl | nt | -54* | nt | nt | nt | nt
N/C(Cc1cccc2ccccc12)=N\OC(=O)c1ccc(Br)o1 | 45µM* | nt | nt | nt | nt | -33%
SMILES | G9a inh | PI5P4K alpha inh | HP1b chromo inh | L3MBTL1 block | JMJD2A Tudor | BAZ2B block
CCc1cccc(CC)c1N(COC)C(=O)Cn1c(C)nc2ccccc21 | ? | nt | 14% | nt | -12% | -7%
CN1CCN(CCNC(=O)Nc2ccccc2C(F)(F)F)CC1 | -41% | 1 | 28% | 1% | -3% | 7%
CC(C)CC(CSc1ccc(Br)cc1)N1CCN(C)CCC1=O (configuration not stated) | nt | nt | 33% | nt | -19% | nt
COc1ccc(-n2c(NN)nc3sc4c(c3c2=O)CCCC4)cc1 | 50µM* | 8 | 21% | -1% | -33% | -3%
COCCCNC(=O)c1ccc2c3c(onc13)-c1ccccc1C2=O | nt | -7 | ? | -25% | 50µM* | 20µM*
O=C(CCS(=O)(=O)c1cccc2nonc12)Nc1ccc(Br)cc1 | 8% | -6 | 5% | nt | 79µM*! | -1%
CC1(c2ccccc2)C(C#N)C(=O)NC(=O)C1C#N (configuration not stated) | nt | -26 | 28%[57 µM] | nt | -10% | nt
COc1ccc(C2CC2/C(=N/O)c2ccccn2)cc1 (configuration not stated) | -5% | 0 | 79% | -15% | -21% | -36%
O=C1OCC(CO)(CO)N=C1NNc1ccccc1Cl | 5.6µM* | nt | -6% | nt | ? | -5%
COc1ccc(CCNS(=O)(=O)c2cc(-c3cc(C)no3)ccc2OC)cc1OC | -17%[59 µM] | nt | 27% | nt | -7% | -3%
COCCSc1ccccc1C(=O)Nc1ccc([N+](=O)[O-])cc1OC | 22µM* | -3 | 17% | -12% | -13% | -29%
O=C(NC1CCCCCC1)C1c2ccccc2C(=O)N1C1CC1 (configuration not stated) | 8.9µM* | nt | 6% | 1% | -5% | -3%
Cc1cnc(C(=O)OCC(=O)Nc2oc(-c3ccccc3)c(-c3ccccc3)c2C#N)cn1 | 50µM* | nt | -11% | -2% | 56µM* | -57%
COc1cccc(N=c2oc3ccc(OC)cc3cc2-c2nc3ccccc3[nH]2)c1 | -8%[59 µM] | nt | 15% | nt | ? | -2%
COc1ccccc1N1CCN(C(=O)C2CCN(S(=O)(=O)c3cnc[nH]3)CC2)CC1 | 4%[59 µM] | nt | 47% | nt | -7% | nt
CC1C[N+](=C2C=C(N3CCOCC3)CC(C)(C)C2)CC(C)O1 (configuration not stated) | -7%[12.7 µM] | ? | 25µM* | nt | ? | -38%
